Compound activity as filed in PubChem BioAssay.
Anesthetic bind: qHTS Assay for Identification of Novel General Anesthetics | Ferritin light chain (Equus caballus), P02791 | apoferritin/1-aminoanthracene competitive binding, fluorescence | Potency, µM (series often up to 77.5 µM), for the others: at the highest dose activity change, negative = displacement, most hits filed as inhibitors | actives 0.074% (n = 350,000); note: potency is the fitted concentration of half-maximal effect; % is set by controls: 0 for no effect and ±100 for the full control effect; nearly all actives have a fitted effect of over 20% in size
Target sequence (P02791 2-175 limits assumed): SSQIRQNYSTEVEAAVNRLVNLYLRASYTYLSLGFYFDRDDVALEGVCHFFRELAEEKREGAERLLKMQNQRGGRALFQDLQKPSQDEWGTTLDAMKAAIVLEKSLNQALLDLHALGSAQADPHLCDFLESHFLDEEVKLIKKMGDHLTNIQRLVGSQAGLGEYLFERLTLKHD
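10 uM apoferritin + 50% sat. 1-AMA, PBS; cpd 10 min RT; Ex380/Em535 endpoint; normalized to free probe vs complex; 4-param Hill fit; propofol titration as pos. ctrl.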
CCT chaperon mod: High-Throughput Screening for Modulators of Cytosolic Chaperonin Activity. purified chaperonin ATPase assay, HTRF ADP detection, 30 min. activity change, % (no concentration beside the values), hits read low. actives 0.3% (n = 360,000). AID 651819, 2012; in the data active = activity change below about -30%; note: % is set by controls: 0 for no effect and ±100 for the full control effect
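ATPase activity: ADP formed was measured by HTRF Transcreener (665/615 nm ratio) after 30 min at 37 deg C with 10 uM ATP. Compounds screened at one 76 uM concentration against 40 or 20 nM TRiC in Tris pH 7.4/KCl/MgCl2/DTT buffer.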
MmCpn inh: Inhibitors of TCP-1 ring complex (TRiC) of Methanococcus maripaludis (MmCpn): qHTS; purified Mm-Cpn ATPase, ADP Transcreener TR-FRET; Potency, µM (series often up to 76.9 µM), without a hit: at the highest dose activity, negative = inhibition, usual class: inhibitors; actives 0.031% (n = 330,000); AID 504842, 2011; note: potency is the fitted concentration of half-maximal effect; % is set by controls: 0 for no effect and ±100 for the full control effect; nearly all actives have a fitted effect of over 80% in size
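Purified archaeal Mm-CPN (25nM final) preincubated 10 min at 37degC with compound, then 10uM ATP for 30 min at 37degC; ADP measured by HTRF Transcreener TR-FRET; buffer 30 mM TRIS pH 7.4, 100mM KCl, 5mM MgCl2, 1mM DTT.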
AT treatment: qHTS Assay for Identifying a Potential Treatment of Ataxia-Telangiectasia; F2112 A-T fibroblasts, KAP-1 phosphorylation AlphaLISA; neocarzinostatin DNA damage 30 min before lysis; Potency, µM (doses to about 57.5 µM), inactives show at the top dose activation, actives largely listed as activators; actives 0.19% (n = 320,000); AID 485349, 2010; note: potency is the fitted concentration of half-maximal effect; % of control where 0% means no effect; nearly all actives have a fitted effect of over 45% in size
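hTERT-immortalized A-T patient fibroblasts (F2112), 500 cells/well in OPTI-MEM, 1% FBS, got compounds for 60 min, then NCS for 30 min at 37C. Lysates were then assayed for phospho-KAP-1 by AlphaLISA (anti-pKAP1 donor, anti-KAP1 acceptor beads), 6 hr at 25C.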
Starred values were filed as active, the others as inactive; [ ] = remark or other dose. Shown are actives, neighbours in structure and some others; about 0.47% of the full set was active somewhere. Unless noted, calls come from the whole dose curve; as a rule, active = well fitted curve in the direction sought with a large enough effect; inconclusive = small, poorly fitted or top-dose-only effect, or another doubt; inactive = no such curve, though single readings can be large; an effect the other way counts as inactive or inconclusive.

For COCCNC(=O)c1c(N)n(CCC(C)C)c2nc3ccccc3nc12 the results were Anesthetic bind 763%, CCT chaperon mod -1 and MmCpn inh -3%.
CC1(C)CC(N(CCc2ccccc2)Cc2ccccc2)CCO1 (stereo not given) was read as Anesthetic bind -7%, CCT chaperon mod -1, MmCpn inh -2% and AT treatment 25µM*.
CCCCC/C=C\C/C=C\C/C=C\C/C=C\CCCC(=O)NCc1ccoc1 was read as Anesthetic bind -22%.
Screening O=C(N/N=C/c1c(O)n(-c2ccccc2)c(=S)[nH]c1=O)c1ccccc1 returned Anesthetic bind -2%, CCT chaperon mod 4, MmCpn inh 2% and AT treatment 8%.
Screening CC(C)CCn1c(N)c(C(=O)NCc2cccs2)c2nc3ccccc3nc21 returned Anesthetic bind inconclusive, CCT chaperon mod -1, MmCpn inh -7% and AT treatment 28µM*.
For CC(=O)N1CC(=O)Nc2ccc(F)cc2C1c1ccccc1 (stereo not given) the results were Anesthetic bind 2%, CCT chaperon mod 1, MmCpn inh 1% and AT treatment 7%.
Screening COC(=O)[C@@H]1[C@@H](O)[C@@]2(O)c3c(OC)cc(OC)cc3O[C@@]2(c2ccc(OC)cc2)[C@H]1c1ccccc1 returned Anesthetic bind -8%[15.3 µM].
Screening O=C(c1cn(Cc2ccccc2F)c2ncccc12)C(F)(F)F returned Anesthetic bind -10%, CCT chaperon mod -36*, MmCpn inh -1% and AT treatment inconclusive.
O=C(C(=O)N1CCOCC1)c1cn(Cc2ccccc2F)c2ccccc12 was read as Anesthetic bind -3%, CCT chaperon mod -2, MmCpn inh 0% and AT treatment 4%.
For CC(=O)N1CC(=O)Nc2ccc(Cl)cc2C1c1ccccc1 (stereo not given) the results were Anesthetic bind -13%, CCT chaperon mod 0, MmCpn inh 2% and AT treatment 25µM*.
`C=Cn1ccnc1P(=S)(c1nccn1C=C)C1CCCCC1` gave Anesthetic bind -8%, CCT chaperon mod -77*, MmCpn inh -1% and AT treatment 6%.
`CCCc1cc(=O)oc2c3c(cc(OCC(=O)N4CCC[C@H]4C(=O)O)c12)OC(C)(C)CC3` gave Anesthetic bind 47%, CCT chaperon mod -1, MmCpn inh -2% and AT treatment -4%.
Screening Nc1c(C(=O)NCC2CCCO2)c2nc3ccccc3nc2n1Cc1ccco1 (stereo not given) returned Anesthetic bind 252%, CCT chaperon mod 1, MmCpn inh -5% and AT treatment 20µM*.
COc1ccc(C(=O)NCCn2cc(SCc3ccc(C(F)(F)F)cc3)c3ccccc32)cc1OC was read as Anesthetic bind 54%.
`CCOC(=O)c1cc(-c2ccccc2)n(CCCC(=O)Nc2ccc(C)c(C)c2)c1C` gave Anesthetic bind 43%.
For CCOP(=O)(OCC)/C(C#N)=C/c1cc(OC)ccc1OC the results were Anesthetic bind 63%, CCT chaperon mod -3, MmCpn inh -7% and AT treatment -4%.
`O=C(CNC(=O)c1ccc(Cl)cc1)OCC(=O)c1ccc2c(c1)OCCO2` gave Anesthetic bind 10µM*, CCT chaperon mod 0, MmCpn inh -9% and AT treatment -2%.
Cc1nccn1-c1c([N+](=O)[O-])c(=O)n(C)c2ccccc12 was read as Anesthetic bind 1%, CCT chaperon mod 1, MmCpn inh 0% and AT treatment 3.2µM*.
`O=C(c1ccccc1)C(CN1CCCC1)c1ccccc1` (stereo not given) gave Anesthetic bind inconclusive, CCT chaperon mod -1, MmCpn inh 1% and AT treatment 25µM*.
COc1ccc(O)c(CN2CCCC(C(=O)c3ccccc3SC)C2)c1 (stereo not given) was read as Anesthetic bind -19%, CCT chaperon mod -45*, MmCpn inh 2% and AT treatment 2%.
Screening CCOC(=O)c1cccc(NC(=O)c2cnc(N3CCCCC3)c3ccccc23)c1 returned Anesthetic bind 230%.
